What was measured:
Settings in all cases: concentration: 1 μM, replicates: in singlicate; n = 1
CSF1R-autoinhibited = test system: CSF1R-autoinhibited
CSF1R = test system: CSF1R
CSK = test system: CSK
CSNK1A1L = test system: CSNK1A1L
CSNK1A1 = test system: CSNK1A1
CSNK1D = test system: CSNK1D
CSNK1E = test system: CSNK1E
CSNK1G1 = test system: CSNK1G1
CSNK1G2 = test system: CSNK1G2
CSNK1G3 = test system: CSNK1G3
CSNK2A1 = test system: CSNK2A1
CSNK2A2 = test system: CSNK2A2
CTK = test system: T1, CTK
T1 construct: gene MATK

DAPK1 = test system: DAPK1
DAPK2 = test system: DAPK2
DAPK3 = test system: DAPK3
DCAMKL1 = test system: T2, DCAMKL1
T2 construct: gene DCLK1

DCAMKL2 = test system: T3, DCAMKL2
T3 construct: gene DCLK2

DCAMKL3 = test system: T4, DCAMKL3
T4 construct: gene DCLK3

DDR1 = test system: DDR1
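Also: KINOMEscan kinase panel screen.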

SMILES	%Inh (CSF1R-autoinhibited)	%Inh (CSF1R)	%Inh (CSK)	%Inh (CSNK1A1L)	%Inh (CSNK1A1)	%Inh (CSNK1D)	%Inh (CSNK1E)	%Inh (CSNK1G1)	%Inh (CSNK1G2)	%Inh (CSNK1G3)	%Inh (CSNK2A1)	%Inh (CSNK2A2)	%Inh (CTK)	%Inh (DAPK1)	%Inh (DAPK2)	%Inh (DAPK3)	%Inh (DCAMKL1)	%Inh (DCAMKL2)	%Inh (DCAMKL3)	%Inh (DDR1)
c1ccc(-c2ccc3c(-c4ccnc(Nc5ccc6c(c5)OCCO6)n4)cnn3n2)cc1 [GW818941]	0%	1%	84%	0%	40%	8%	0%	1%	11%	27%	18%	9%	2%	0%	0%	0%	0%	0%	0%	0%
Cl.Cn1ccc(-c2cccc(Nc3ccnc4cc(-c5nccs5)ccc34)c2)n1 [GW525701]	29%	0%	0%	5%	0%	12%	21%	5%	0%	0%	0%	0%	0%	17%	0%	2%	13%	0%	26%	52%
Nc1nc(-c2cccnc2)c(-c2ccnc3ccccc23)s1 [GW684083]	0%	1%	0%	9%	1%	65%	71%	10%	0%	13%	2%	1%	0%	0%	0%	0%	18%	4%	14%	0%
CNc1nccc(-c2c(-c3ccc(F)cc3)ncn2CCCN2CCOCC2)n1 [SB-222516]	0%	0%	0%	2%	0%	8%	19%	4%	10%	4%	6%	5%	0%	0%	0%	15%	8%	0%	19%	0%
OCCOCCn1ccc2ncnc(Nc3ccc(Oc4cccc(Cl)c4)c(Cl)c3)c21	0%	0%	0%	0%	0%	0%	0%	0%	0%	0%	0%	0%	0%	0%	0%	0%	36%	0%	0%	0%
Cl.Fc1ccccc1COc1ccc(Nc2ncnc3ccc(-c4nnc(C(F)(F)F)o4)cc23)cc1Cl [GW424170]	0%	6%	0%	0%	0%	5%	22%	0%	0%	30%	0%	15%	0%	0%	0%	5%	10%	1%	7%	6%
CN1CCC(n2cnc(-c3ccc(F)cc3)c2-c2ccnc(NC3CCNCC3)n2)CC1 [SB-229482]	47%	16%	0%	28%	95.1%	92.1%	93.4%	0%	0%	0%	12%	21%	9%	14%	15%	0%	0%	16%	16%	0%
O=C(Nc1ccccc1F)NC1CCN(c2ccnc(Nc3ccc(F)cc3)n2)C1 (stereo not drawn) [GSK1379722]	7%	4%	0%	0%	0%	13%	27%	0%	100%	8%	0%	0%	0%	0%	0%	5%	0%	0%	5%	3%
Cl.c1ccc(Cn2ncc3cc(Nc4ncnc5ccccc45)ccc32)cc1 [GW273749]	0%	22%	38%	12%	0%	15%	42%	12%	0%	30%	4%	13%	0%	5%	0%	4%	9%	0%	0%	3%
Fc1cccc(COc2ccc(Nc3ncnc4sc(-c5ccc[nH]5)cc34)cc2Cl)c1 [GW707818]	28%	17%	13%	0%	0%	9%	8%	0%	3%	31%	0%	0%	0%	28%	0%	22%	28%	0%	30%	4%
NC(=O)c1sc(-n2cnc3ccccc32)cc1OCc1ccccc1F [GSK1024306]	24%	0%	0%	0%	0%	17%	20%	0%	0%	18%	10%	6%	12%	3%	0%	0%	0%	1%	0%	19%
Cl.c1ccc(Cn2ccc3cc(Nc4ncnc5ccccc45)ccc32)cc1 [GW275568]	0%	55%	20%	0%	0%	26%	55%	15%	0%	22%	4%	19%	0%	21%	7%	30%	22%	10%	2%	8%
CS(=O)(=O)CCNCc1ccc(-c2ccc3ncnc(Nc4ccc(OCc5ccccc5)c(Cl)c4)c3c2)o1.Cl [GW574783]	7%	0%	0%	20%	0%	15%	10%	0%	0%	6%	3%	5%	0%	0%	0%	0%	0%	0%	4%	10%
Fc1ccc(-c2ncn(CCCNCc3ccccc3)c2-c2ccncc2)cc1	19%	4%	0%	22%	90.4%	96.6%	98.3%	5%	7%	20%	22%	27%	25%	23%	11%	16%	0%	2%	15%	18%
Cc1ccc(C)c(NC(=O)NCCNc2ccnc(Nc3ccc(F)cc3)n2)c1 [GSK1379878]	15%	7%	100%	0%	11%	0%	33%	0%	0%	24%	5%	0%	0%	0%	0%	11%	19%	0%	0%	1%
N#Cc1ccc(Oc2ccc(Nc3ncnc4cc[nH]c34)cc2Cl)cc1	3%	7%	33%	15%	2%	5%	7%	8%	25%	21%	48%	24%	5%	30%	16%	15%	9%	24%	20%	9%
CCc1nc(-c2cccc(C)c2)c(-c2ccnc(NC(=O)c3ccccc3)c2)s1	11%	11%	1%	39%	81%	89%	82%	0%	3%	0%	12%	29%	0%	23%	0%	0%	11%	6%	0%	0%
Fc1cccc(COc2ccc(Nc3ncnc4cc[nH]c34)cc2Cl)c1	0%	6%	24%	6%	2%	0%	10%	18%	18%	4%	36%	22%	53%	20%	45%	22%	29%	8%	8%	9%
CC(C)(C)OC(=O)NC1CCCN(c2cc(-c3ccc4c(N)n[nH]c4c3)nc(N)n2)C1 (stereo not drawn) [GSK2286096]	0%	10%	0%	0%	0%	5%	18%	24%	0%	24%	0%	5%	0%	18%	0%	12%	10%	0%	0%	0%
C[C@H]1CC[C@@H](C(=O)Nc2ccccc2)CN1c1cc(-c2ccc3c(N)n[nH]c3c2)nc(N)n1 [GSK2283293]	26%	0%	0%	16%	0%	0%	7%	7%	0%	7%	12%	0%	0%	7%	0%	0%	23%	0%	8%	0%
Cc1ccc(NC(=O)c2cccc(C#N)c2)cc1-c1ccc(C(=O)Nc2ccncc2)cc1 [GSK1398463]	0%	98.3%	0%	15%	0%	19%	29%	23%	1%	41%	0%	9%	19%	0%	0%	6%	19%	15%	0%	100%
